NS1 inh: inhibitors of influenza NS1 protein function | Potency, µM (titrated, usually from 46.1 µM) | 270,000 tested, 0.4% active | AID 2326; note: actives are rising curves; nearly all actives have a fitted effect of over 50% in size
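Compounds were scored for reversing the slow growth caused by influenza A NS1 in S. cerevisiae, measured by optical density at 600 nm. Assay medium contained 2% galactose at pH 6.0; NS1-free yeast of the same strain were the positive control.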
Cycloheximide cs: affects cycloheximide protein synthesis inhibition readout, counter-screen; max response, %; cell reporter, cycloheximide protein synthesis inhibition counterscreen; 300,000 tested, 12% active; in the data active = max response mostly above about 13%, no sharp cut-off; inactive = mostly below about 14%; note: read at 38.3 µM for the half of the compounds with a filed dose
Pf growth 48h: P. falciparum growth inhibition at 48 hours (one generation) | P. falciparum luciferase growth in erythrocytes, 48 h | Potency, µM (highest dose often 28.7 µM), usual class: inhibitors | 310,000 tested, 5.9% active; active = well fitted inhibition curve with a large enough effect; inconclusive = small, poorly fitted or top-dose-only effect, or another doubt; inactive = no such curve, though single readings can be large or run the other way
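Luminescence readout; reporter = integrated firefly luciferase in P. falciparum. RBC culture at 2% hematocrit, 0.1% parasitemia final, 37 C/5% CO2; decreased signal taken as growth inhibition.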
Shiga toxin inh: blocks Shiga toxin action in Vero cells; Vero cells, Shiga toxin protein synthesis inhibition reporter; inhibition, % at 38.7 µM; 290,000 tested, 9.2% active; AID 2315; in the data active = inhibition mostly above about 28%, no sharp cut-off; inactive = mostly below about 43%
Pf growth 96h: P. falciparum growth inhibition at 96 hour, primary screen for plastid delayed-death inhibitors. AID 504834. 320,000 tested, 6.9% active. P. falciparum luciferase reporter growth, 96 h. Potency, µM (series often up to 28.7 µM), most hits filed as inhibitors; active = well fitted inhibition curve with a large enough effect; inconclusive = small, poorly fitted or top-dose-only effect, or another doubt; inactive = no such curve, though single readings can be large or run the other way
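Infected RBCs, 2% Hct / 0.05% parasitemia final; luciferase-reporter P. falciparum; cpd 96 h, 37 C, 5% CO2; luciferase detection reagent; luminescence.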
SARS PLpro yeast: inhibitors of SARS-CoV papain-like protease in yeast. S. cerevisiae expressing SARS-CoV PLpro, growth rescue. Potency, µM (highest dose often 32.9 µM), actives largely listed as activators. 330,000 tested, 0.19% active; note: nearly all actives have a fitted effect of over 55% in size
Hits are given with their value; – = inactive; ? = inconclusive; · = not tested or not shown; [ ] = dose if it differs, or a comment. This is a sample that favours compounds with a hit; in the whole collection about 21% have one here. Unless noted, calls come from the whole dose curve.

SMILES	NS1 inh	Cycloheximide cs	Pf growth 48h	Shiga toxin inh	Pf growth 96h	SARS PLpro yeast
COCC(C)n1c(SCC(=O)N(C)C2CCS(=O)(=O)C2)nc2ccccc2c1=O (stereo not drawn)	–	–	–	–	–	–
CCN(CC)c1ccc(/C=N/N=C(N)N)c(O)c1	–	–	?	–	?	–
c1ccc(Nc2cccc(Nc3ccccc3)n2)cc1	–	34	·	55	–	–
CCCOc1ccc(C(=O)CCN2CCN(C(=O)OCC)CC2)cc1	·	–	–	–	?	–
O=C(NCc1ccccc1)c1csc(-c2cccnc2)n1	–	–	9.28µM	–	–	–
CCC(=O)OCN1C(=O)C=CC1=O	–	·	·	·	·	·
O=C(N/N=C/c1ccc(O)cc1)c1csc2c1CCCC2	–	46.9	–	57.1	–	–
O=C(NNC(=O)c1cc(-c2ccncc2)nc2ccccc12)c1cccc(Cl)c1	·	·	–	·	–	–
CCN(CC(=O)Nc1cc(Cl)ccc1C)c1ncnc2sc(C)c(C)c12	–	–	?	–	?	–
Cc1cc(C(=O)Nc2ccc(F)cc2)c2ccccc2n1	–	–	–	–	–	–
C/C(=N\NC(=S)NC(C)C)c1ccccc1OC(F)F	·	–	–	–	8.3µM	–
CC1N(C)c2cc(NC(=O)c3cccs3)c(P(=O)(Nc3ccc([N+](=O)[O-])cc3)N3CCOCC3)cc2C1(C)C (stereo not drawn)	–	–	13.1µM	–	?	–
O=C(/C=C/c1ccccc1Cl)Nc1ccc(Cl)cn1	·	–	–	48	–	–
CS(=O)(=O)Oc1ccc2c(c1)O/C(=C\c1cccc([N+](=O)[O-])c1)C2=O	–	–	?	–	?	–
CCOc1ccc(Br)cc1S(=O)(=O)Nc1cccnc1	?	–	–	–	–	–
CN(c1ccccc1)S(=O)(=O)c1ccc(Cl)c(C(=O)Nc2ccc(-c3nc4ccccc4[nH]3)cc2)c1	–	–	?	–	?	–
COc1cccc(C2OC(=O)c3ccccc3N2C(C)=O)c1OC(C)=O (stereo not drawn)	–	–	–	–	11.7µM	–
COc1ccc(CC(=O)Nc2cccc(S(=O)(=O)N3CCCC3)c2)cc1OC	·	·	?	·	?	–
Cc1noc(C)c1COc1cccc(C(=O)Nc2ccccc2N2CCOCC2)c1	–	–	?	–	13.1µM	–
C#CCOc1ccc(C2C3=C(CCCC3=O)N(CC(=O)O)C3=C2C(=O)CCC3)cc1Br	–	–	–	–	–	–
COc1nccc(Nc2ccccc2)c1C#N	–	–	–	–	·	–
Fc1cc(F)c2nc(Nc3nc4cc5c(cc4s3)OCO5)sc2c1	–	21	–	–	–	–
CC(=O)[C@H]1[C@@H]2C(=O)N(c3cccc(Cl)c3)C(=O)[C@@H]2[C@H]2c3ccccc3C=CN21	–	–	?	–	–	–
O=C(c1cc(COc2ccc(F)c(F)c2)on1)N1CCSCC1	–	47	–	62	–	–
Cc1ccc(-n2nc(C)c(NC(=O)CCl)c2C)cc1	–	–	3.7µM	–	–	?
SMILES	NS1 inh	Cycloheximide cs	Pf growth 48h	Shiga toxin inh	Pf growth 96h	SARS PLpro yeast
CC(=O)Nc1cccc(-c2nnc(SCC(=O)n3c4c(c5ccccc53)CCCC4)n2C)c1	–	–	–	–	?	–
COc1ccc([N+](=O)[O-])cc1N(CC(O)CN(C)C)S(=O)(=O)c1ccc(C)cc1 (stereo not drawn)	–	–	–	–	–	–
CC(C)(C)c1csc(N/N=C/c2cccnc2)n1	–	36.6	13.1µM	126.7	?	–
Cn1cc([N+](=O)[O-])c(C(=O)N2CCCCCC2)n1	–	–	–	–	–	–
Cc1ccccc1CC(=O)NCC1CCCCC1	–	–	–	–	12µM	–
Cc1nn(Cc2ccc(Cl)cc2Cl)c(C)c1NC(=O)CCl	–	–	0.586µM	–	10.4µM	–
COc1ccc(NC(=O)c2coc3ccccc23)cc1OC	–	20	–	71	–	–
CCCn1nnc(NC(=O)/C=C/c2cc(Br)ccc2OC)n1	·	–	–	–	–	–
COCCCNC(=O)c1ccc2c3c(onc13)-c1ccccc1C2=O	–	35	–	69	–	–
Cc1cc(NC(=O)C(=O)c2cn(C)c3ccccc23)no1	·	18	–	–	–	–
O=C(CN1C(=O)NC2(CCc3ccccc32)C1=O)c1c[nH]c2ccccc12 (stereo not drawn)	·	·	8.28µM	·	?	–
COc1ccc(C)c2sc(=NC(=O)c3ccc(C(C)=O)cc3)n(C)c12	–	38	–	67	–	–
O=C(Nc1ccccc1NC(=O)c1ccco1)c1ccco1	?	–	–	–	·	–
C=CCN1CCN(C(c2cccc(OC)c2OC)c2nnnn2CCC(C)C)CC1 (stereo not drawn)	·	–	7.4µM	–	–	–
COc1ccc(C2c3c(-c4ccccc4O)n[nH]c3C(=O)N2Cc2ccco2)cc1OC (stereo not drawn)	–	–	–	–	–	–
COc1cccc(C(=O)c2c[nH]c(C(=O)NCc3cccs3)c2)c1	–	16	–	–	?	–
O=C(COC(=O)c1ccc(O)cc1)NCCC1=CCCCC1	·	–	–	–	–	–
CC(=O)Nc1ccc(NC(=O)C2CC(=O)N(C(C)C)C2)cc1 (stereo not drawn)	–	–	?	–	?	–
O=C1NC(=S)N/C1=C/c1cccc2ccccc12	–	29	–	89	–	–
COc1ccc(NC(=O)CSc2nnc(NC(=O)c3ccccc3C(=O)O)s2)cc1	–	–	?	–	?	–
CN(C)S(=O)(=O)c1ccc(C(=O)NCCSc2ccccc2)cc1	–	48	–	151	·	–
C[N+]1(C)CCC(=C2c3ccccc3CC(=O)c3sccc32)CC1	–	–	?	–	?	–
COc1ccc2cc(CCC(C)=O)ccc2c1	–	56	–	92	–	–
CC(OCc1ccccc1)C(NC(=O)OC(C)(C)C)C(=O)NC1COC2CC(n3cc(F)c(=O)[nH]c3=O)OC12 (stereo not drawn)	·	–	·	–	·	·
O=C(CCS(=O)(=O)c1ccc(Br)cc1)NCc1ccc(F)cc1	–	–	–	–	10.4µM	–
N/C(=N\OC(=O)CCCOc1ccccc1)c1ccccc1	–	23	–	–	–	–
COc1cc(NC(=O)CCc2nnc3ccc(N4CCN(C)CC4)nn23)cc(OC)c1	–	–	–	–	–	–
COc1ccc(/C=C2\N=C(C)OC2=O)cc1OC(C)=O	–	–	–	–	–	–
CC1(C)Cc2c(sc(NC(=O)COc3ccc(Cl)cc3Cl)c2C(N)=O)C(C)(C)N1	–	–	10µM	–	?	–
Cc1c(OC(C)C(=O)NCCCN2CCCC2=O)ccc2c3c(c(=O)oc12)CCCC3 (stereo not drawn)	–	–	?	–	–	–
